Results published in PMC7862700, “An all-to-all approach to the identification of sequence-specific readers for epigenetic DNA modifications on cytosine”.

Columns and labels:
Assay in all cases: DAPPL (digital affinity profiling via proximity ligation, sequencing); 10 mM Tris-HCl pH 7.5, 50 mM NaCl, 1 mM DTT, 4% glycerol, room temperature, 30 min; GST-TFs on glutathione beads, 16-mer random dsDNA library, 0.1% formaldehyde crosslink after washing; high values mean tight binding
FEV = target: T1, FEV (Homo sapiens, UniProt Q99581 1-238); conditions: protein: recombinant; tags: N-terminal GST; dsDNA, one strand shown
T1 sequence: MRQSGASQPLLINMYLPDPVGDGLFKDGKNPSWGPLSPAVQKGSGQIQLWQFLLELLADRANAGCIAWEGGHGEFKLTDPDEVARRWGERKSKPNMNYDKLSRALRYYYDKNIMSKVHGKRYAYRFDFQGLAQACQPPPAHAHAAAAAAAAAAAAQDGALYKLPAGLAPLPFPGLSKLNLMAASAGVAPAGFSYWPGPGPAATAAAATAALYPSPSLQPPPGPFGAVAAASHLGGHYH
In short: (§1)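 Yeast served to express human transcription factors as GST fusions, which were then captured on glutathione beads and labelled with DNA barcodes. Pooled with a tag-only sample, they were incubated with 200 nmole of a 16-mer random double-stranded DNA library for 30 min at room temperature in Tris/NaCl/DTT/glycerol buffer, washed, crosslinked with 0.1% formaldehyde, ligated by proximity, amplified by PCR and sequenced. Dividing each hexamer's read frequency for a factor by its frequency for the tag-only sample gives the binding signal.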

ETV5 = ETV5 (Homo sapiens, UniProt P41161 1-510); conditions: protein: recombinant; tags: N-terminal GST; dsDNA, one strand shown
In short: as §1

HSF1 = HSF1 (Homo sapiens, UniProt Q00613 1-529); conditions: protein: recombinant; tags: N-terminal GST; chain copies: 3; dsDNA, one strand shown
In short: as §1

SPIC = target: T2, SPIC (Homo sapiens, UniProt Q8N5J4 1-248); conditions: protein: recombinant; tags: N-terminal GST; dsDNA, one strand shown
T2 sequence: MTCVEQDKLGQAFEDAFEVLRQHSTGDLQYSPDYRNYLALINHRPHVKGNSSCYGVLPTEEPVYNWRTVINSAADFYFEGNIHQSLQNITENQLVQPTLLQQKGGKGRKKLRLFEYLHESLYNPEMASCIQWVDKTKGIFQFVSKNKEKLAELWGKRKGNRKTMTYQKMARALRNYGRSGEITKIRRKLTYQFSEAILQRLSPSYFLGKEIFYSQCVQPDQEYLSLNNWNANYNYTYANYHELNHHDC
In short: as §1

ELF4 = ELF4 (Homo sapiens, UniProt Q99607 1-663); conditions: protein: recombinant; tags: N-terminal GST; dsDNA, one strand shown
In short: as §1

ELK4 = target: T3, ELK4 (Homo sapiens, UniProt P28324-2 1-405); conditions: protein: recombinant; tags: N-terminal GST; dsDNA, one strand shown
T3 sequence: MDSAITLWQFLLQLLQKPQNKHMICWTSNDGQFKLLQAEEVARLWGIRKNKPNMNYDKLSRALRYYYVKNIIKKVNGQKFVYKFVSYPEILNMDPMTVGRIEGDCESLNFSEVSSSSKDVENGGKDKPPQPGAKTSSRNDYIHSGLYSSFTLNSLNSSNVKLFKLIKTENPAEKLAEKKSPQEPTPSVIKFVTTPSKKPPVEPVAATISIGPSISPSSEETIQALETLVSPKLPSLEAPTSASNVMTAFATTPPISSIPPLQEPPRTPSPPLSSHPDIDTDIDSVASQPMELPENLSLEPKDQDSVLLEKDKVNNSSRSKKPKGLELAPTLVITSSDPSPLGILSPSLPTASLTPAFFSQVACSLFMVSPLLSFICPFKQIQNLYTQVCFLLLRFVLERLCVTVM
In short: as §1

ETV2 = target: T4, ETV2 (Homo sapiens, UniProt O00321 1-342); conditions: protein: recombinant; tags: N-terminal GST; dsDNA, one strand shown
T4 sequence: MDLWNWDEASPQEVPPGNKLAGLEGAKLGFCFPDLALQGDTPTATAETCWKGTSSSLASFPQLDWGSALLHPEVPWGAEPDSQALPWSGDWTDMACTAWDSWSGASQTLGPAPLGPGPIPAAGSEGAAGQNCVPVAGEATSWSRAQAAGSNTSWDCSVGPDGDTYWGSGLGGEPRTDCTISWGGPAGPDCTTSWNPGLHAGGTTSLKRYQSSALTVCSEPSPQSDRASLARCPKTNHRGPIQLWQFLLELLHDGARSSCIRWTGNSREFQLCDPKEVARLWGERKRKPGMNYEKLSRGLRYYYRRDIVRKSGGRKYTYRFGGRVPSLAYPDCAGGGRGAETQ
In short: as §1

ELF3 = target: T5, ELF3 (Homo sapiens, UniProt P78545 1-371); conditions: protein: recombinant; tags: N-terminal GST; dsDNA, one strand shown
T5 sequence: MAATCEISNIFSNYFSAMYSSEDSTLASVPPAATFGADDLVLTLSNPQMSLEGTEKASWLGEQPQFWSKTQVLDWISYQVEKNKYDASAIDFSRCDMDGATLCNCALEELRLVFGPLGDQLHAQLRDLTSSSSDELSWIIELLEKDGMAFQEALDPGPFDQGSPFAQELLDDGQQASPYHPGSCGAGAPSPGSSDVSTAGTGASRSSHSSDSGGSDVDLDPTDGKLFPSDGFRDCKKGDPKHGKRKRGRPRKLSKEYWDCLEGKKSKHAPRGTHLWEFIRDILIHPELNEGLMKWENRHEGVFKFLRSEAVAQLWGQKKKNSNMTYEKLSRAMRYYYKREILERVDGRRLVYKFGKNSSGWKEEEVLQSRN
In short: as §1

ETV1 = ETV1 (Homo sapiens, UniProt P50549 1-477); conditions: protein: recombinant; tags: N-terminal GST; dsDNA, one strand shown
In short: as §1

ERF = target: T6, ERF (Homo sapiens, UniProt P50548 1-548); conditions: protein: recombinant; tags: N-terminal GST; dsDNA, one strand shown
T6 sequence: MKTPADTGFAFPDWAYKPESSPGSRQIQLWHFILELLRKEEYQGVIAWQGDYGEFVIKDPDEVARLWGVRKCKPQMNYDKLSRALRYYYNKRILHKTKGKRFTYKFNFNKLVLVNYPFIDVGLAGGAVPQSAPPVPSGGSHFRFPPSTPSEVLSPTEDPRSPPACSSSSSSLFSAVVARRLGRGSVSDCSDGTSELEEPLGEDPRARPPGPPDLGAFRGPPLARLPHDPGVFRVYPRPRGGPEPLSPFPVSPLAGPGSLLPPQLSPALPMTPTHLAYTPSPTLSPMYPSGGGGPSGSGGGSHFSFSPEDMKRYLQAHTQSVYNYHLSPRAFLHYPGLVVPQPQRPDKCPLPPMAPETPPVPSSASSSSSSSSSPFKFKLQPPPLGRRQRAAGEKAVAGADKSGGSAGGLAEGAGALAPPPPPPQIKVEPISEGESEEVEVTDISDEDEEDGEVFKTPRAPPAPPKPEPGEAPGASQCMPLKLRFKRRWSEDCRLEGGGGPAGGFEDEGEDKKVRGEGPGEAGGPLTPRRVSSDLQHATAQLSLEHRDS
In short: as §1

ETV3L = target: T7, ETV3L (Homo sapiens, UniProt Q6ZN32 1-361); conditions: protein: recombinant; tags: N-terminal GST; dsDNA, one strand shown
T7 sequence: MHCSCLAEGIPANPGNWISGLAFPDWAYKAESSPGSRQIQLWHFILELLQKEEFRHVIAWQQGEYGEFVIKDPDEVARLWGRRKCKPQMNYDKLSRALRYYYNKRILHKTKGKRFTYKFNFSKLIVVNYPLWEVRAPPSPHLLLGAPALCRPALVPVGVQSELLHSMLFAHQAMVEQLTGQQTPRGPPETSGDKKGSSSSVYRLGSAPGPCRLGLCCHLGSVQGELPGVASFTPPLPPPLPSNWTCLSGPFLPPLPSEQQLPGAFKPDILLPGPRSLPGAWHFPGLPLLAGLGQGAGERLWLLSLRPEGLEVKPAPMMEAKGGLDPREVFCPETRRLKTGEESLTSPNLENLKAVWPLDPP
In short: as §1

ETS2 = target: T8, ETS2 (Homo sapiens, UniProt P15036 1-469); conditions: protein: recombinant; tags: N-terminal GST; dsDNA, one strand shown
T8 sequence: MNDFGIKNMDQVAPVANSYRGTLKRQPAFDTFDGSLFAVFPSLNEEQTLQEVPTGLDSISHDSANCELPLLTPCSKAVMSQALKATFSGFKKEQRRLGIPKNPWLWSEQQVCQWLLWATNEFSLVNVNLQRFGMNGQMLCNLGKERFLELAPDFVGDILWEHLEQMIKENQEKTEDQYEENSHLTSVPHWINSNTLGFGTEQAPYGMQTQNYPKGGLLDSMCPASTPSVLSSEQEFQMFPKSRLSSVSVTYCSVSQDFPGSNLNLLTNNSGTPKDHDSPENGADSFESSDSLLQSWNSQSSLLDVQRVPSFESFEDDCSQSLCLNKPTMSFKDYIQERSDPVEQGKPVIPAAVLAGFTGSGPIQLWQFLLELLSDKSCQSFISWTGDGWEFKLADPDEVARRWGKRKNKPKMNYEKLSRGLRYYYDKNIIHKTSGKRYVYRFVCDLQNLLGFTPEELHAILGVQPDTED
In short: as §1

SPDEF = target: T9, SPDEF (Homo sapiens, UniProt O95238 1-335); conditions: protein: recombinant; tags: N-terminal GST; dsDNA, one strand shown
T9 sequence: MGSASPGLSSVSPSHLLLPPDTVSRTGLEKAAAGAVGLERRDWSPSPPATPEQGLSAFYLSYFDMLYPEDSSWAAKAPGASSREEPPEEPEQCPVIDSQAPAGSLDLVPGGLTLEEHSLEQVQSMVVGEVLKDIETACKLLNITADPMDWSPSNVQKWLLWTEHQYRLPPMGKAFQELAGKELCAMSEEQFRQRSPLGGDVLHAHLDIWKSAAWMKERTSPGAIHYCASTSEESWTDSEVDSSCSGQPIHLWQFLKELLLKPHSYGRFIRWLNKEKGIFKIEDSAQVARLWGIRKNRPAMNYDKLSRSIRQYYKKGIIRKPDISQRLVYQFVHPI
In short: as §1

ETV7 = target: T10, ETV7 (Homo sapiens, UniProt Q9Y603 1-341); conditions: protein: recombinant; tags: N-terminal GST; dsDNA, one strand shown
T10 sequence: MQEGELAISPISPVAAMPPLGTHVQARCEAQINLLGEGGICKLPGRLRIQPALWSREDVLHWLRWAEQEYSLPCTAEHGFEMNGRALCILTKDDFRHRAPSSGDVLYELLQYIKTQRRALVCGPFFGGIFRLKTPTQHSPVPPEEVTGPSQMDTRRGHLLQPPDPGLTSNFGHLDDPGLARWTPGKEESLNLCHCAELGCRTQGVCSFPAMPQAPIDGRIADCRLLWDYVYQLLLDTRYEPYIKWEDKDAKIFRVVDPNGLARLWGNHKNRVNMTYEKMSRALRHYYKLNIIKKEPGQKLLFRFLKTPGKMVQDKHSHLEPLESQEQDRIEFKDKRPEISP
In short: as §1

ELF5 = target: T11, ELF5 (Homo sapiens, UniProt Q9UKW6-2 1-255); conditions: protein: recombinant; tags: N-terminal GST; dsDNA, one strand shown
T11 sequence: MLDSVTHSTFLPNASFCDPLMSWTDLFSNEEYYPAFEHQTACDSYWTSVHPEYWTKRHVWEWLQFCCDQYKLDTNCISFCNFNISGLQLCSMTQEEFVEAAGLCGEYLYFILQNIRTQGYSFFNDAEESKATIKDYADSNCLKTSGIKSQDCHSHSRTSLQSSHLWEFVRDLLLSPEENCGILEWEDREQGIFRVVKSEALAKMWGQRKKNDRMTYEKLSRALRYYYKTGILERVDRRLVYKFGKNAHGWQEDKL
In short: as §1

ETV3 = target: T12, ETV3 (Homo sapiens, UniProt P41162-2 1-143); conditions: protein: recombinant; tags: N-terminal GST; dsDNA, one strand shown
T12 sequence: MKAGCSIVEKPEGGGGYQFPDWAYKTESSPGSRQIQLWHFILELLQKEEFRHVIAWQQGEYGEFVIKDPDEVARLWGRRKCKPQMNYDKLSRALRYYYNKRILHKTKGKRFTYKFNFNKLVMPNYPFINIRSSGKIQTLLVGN
In short: as §1

ETV6 = ETV6 (Homo sapiens, UniProt P41212 1-452); conditions: protein: recombinant; tags: N-terminal GST; dsDNA, one strand shown
In short: as §1

Sequence of ETV6 (P41212 whole entry): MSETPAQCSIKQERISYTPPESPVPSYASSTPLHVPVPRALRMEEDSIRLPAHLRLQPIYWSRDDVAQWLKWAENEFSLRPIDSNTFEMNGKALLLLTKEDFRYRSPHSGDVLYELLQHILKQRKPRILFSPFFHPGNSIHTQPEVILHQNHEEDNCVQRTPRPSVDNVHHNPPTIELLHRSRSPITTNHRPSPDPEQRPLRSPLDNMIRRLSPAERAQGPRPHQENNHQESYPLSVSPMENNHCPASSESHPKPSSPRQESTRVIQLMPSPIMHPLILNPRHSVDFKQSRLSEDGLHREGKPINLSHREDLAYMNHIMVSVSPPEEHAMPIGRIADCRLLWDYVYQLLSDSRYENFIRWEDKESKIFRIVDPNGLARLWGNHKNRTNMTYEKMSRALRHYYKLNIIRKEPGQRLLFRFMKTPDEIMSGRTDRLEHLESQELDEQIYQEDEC
Sequence of HSF1 (Q00613 whole entry): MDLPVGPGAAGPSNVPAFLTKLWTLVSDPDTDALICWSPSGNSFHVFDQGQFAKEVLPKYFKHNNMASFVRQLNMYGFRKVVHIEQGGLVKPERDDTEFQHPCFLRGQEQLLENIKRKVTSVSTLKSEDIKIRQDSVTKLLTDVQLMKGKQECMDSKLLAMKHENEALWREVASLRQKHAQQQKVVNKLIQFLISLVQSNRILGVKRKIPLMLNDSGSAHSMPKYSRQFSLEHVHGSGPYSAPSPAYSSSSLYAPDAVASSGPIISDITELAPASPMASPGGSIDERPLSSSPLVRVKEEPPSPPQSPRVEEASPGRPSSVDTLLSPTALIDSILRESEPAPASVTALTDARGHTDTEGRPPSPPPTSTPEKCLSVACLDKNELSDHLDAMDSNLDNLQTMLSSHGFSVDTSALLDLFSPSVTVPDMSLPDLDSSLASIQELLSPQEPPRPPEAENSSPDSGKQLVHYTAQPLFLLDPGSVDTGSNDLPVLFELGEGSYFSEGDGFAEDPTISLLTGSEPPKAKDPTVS
Sequence of ETV5 (P41161 whole entry): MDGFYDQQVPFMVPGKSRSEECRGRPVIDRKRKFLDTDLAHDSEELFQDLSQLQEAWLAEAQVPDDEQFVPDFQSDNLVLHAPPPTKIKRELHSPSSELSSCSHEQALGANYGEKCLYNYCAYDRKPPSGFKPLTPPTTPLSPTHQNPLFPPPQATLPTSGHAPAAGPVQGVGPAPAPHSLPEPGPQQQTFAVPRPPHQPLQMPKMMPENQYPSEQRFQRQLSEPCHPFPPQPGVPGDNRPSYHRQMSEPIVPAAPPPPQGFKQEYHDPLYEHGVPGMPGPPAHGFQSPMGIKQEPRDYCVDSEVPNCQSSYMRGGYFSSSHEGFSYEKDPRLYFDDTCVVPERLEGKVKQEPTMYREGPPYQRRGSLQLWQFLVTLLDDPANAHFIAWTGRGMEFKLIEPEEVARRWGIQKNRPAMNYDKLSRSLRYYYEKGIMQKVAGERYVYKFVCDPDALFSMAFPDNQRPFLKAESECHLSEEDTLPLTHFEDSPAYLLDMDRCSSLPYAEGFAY
Sequence of ELF4 (Q99607 whole entry): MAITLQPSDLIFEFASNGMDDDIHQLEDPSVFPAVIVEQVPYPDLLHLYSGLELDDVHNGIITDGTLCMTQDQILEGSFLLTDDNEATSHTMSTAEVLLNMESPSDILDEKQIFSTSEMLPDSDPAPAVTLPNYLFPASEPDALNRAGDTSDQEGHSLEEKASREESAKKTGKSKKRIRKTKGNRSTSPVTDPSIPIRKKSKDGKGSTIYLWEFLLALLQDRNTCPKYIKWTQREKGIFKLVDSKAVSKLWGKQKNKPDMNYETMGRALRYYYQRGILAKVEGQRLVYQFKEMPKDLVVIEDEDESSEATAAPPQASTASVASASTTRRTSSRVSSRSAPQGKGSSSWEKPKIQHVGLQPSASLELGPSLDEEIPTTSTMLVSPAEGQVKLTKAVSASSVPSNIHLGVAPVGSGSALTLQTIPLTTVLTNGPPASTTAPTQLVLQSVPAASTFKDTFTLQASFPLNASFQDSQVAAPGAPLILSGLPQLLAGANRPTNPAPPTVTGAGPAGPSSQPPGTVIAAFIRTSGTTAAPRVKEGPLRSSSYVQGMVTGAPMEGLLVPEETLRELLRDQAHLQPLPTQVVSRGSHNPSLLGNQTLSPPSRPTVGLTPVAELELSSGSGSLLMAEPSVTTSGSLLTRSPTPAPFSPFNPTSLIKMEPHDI
Sequence of ETV1 (P50549 whole entry): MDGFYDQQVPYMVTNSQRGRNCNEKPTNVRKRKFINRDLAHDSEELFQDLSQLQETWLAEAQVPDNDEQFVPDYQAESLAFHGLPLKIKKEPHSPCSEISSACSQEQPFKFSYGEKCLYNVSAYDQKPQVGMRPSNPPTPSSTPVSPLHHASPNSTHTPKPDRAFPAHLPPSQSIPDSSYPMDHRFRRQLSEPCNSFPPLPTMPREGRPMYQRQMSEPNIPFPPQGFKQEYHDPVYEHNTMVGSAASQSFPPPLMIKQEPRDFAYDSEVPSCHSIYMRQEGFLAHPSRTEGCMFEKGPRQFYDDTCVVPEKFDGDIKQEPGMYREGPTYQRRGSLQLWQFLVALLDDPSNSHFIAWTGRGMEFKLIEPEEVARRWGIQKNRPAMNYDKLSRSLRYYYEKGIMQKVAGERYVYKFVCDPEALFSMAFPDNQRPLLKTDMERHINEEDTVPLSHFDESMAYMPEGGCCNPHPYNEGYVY

Sequence: GTTCCA
- binding signal (FEV): 1.01 fold enrichment (6-mer frequency, TF over GST control)
- binding signal (ETV5): 1.05 fold enrichment (6-mer frequency, TF over GST control)
- binding signal (HSF1): 1.79 fold enrichment (6-mer frequency, TF over GST control)
- binding signal (SPIC): 1.21 fold enrichment (6-mer frequency, TF over GST control)
- binding signal (ELF4): 1.13 fold enrichment (6-mer frequency, TF over GST control)
- binding signal (ELK4): 1.14 fold enrichment (6-mer frequency, TF over GST control)
- binding signal (ETV2): 1.06 fold enrichment (6-mer frequency, TF over GST control)
- binding signal (ELF3): 1.12 fold enrichment (6-mer frequency, TF over GST control)
- binding signal (ETV1): 1.06 fold enrichment (6-mer frequency, TF over GST control)
- binding signal (ERF): 1 fold enrichment (6-mer frequency, TF over GST control)
- binding signal (ETV3L): 1.04 fold enrichment (6-mer frequency, TF over GST control)
- binding signal (ETS2): 1.13 fold enrichment (6-mer frequency, TF over GST control)
- binding signal (SPDEF): 1.1 fold enrichment (6-mer frequency, TF over GST control)
- binding signal (ETV7): 1.12 fold enrichment (6-mer frequency, TF over GST control)
- binding signal (ELF5): 1.07 fold enrichment (6-mer frequency, TF over GST control)
- binding signal (ETV3): 1.04 fold enrichment (6-mer frequency, TF over GST control)
- binding signal (ETV6): 1.04 fold enrichment (6-mer frequency, TF over GST control)
